Measured values: PubChem BioAssay (NCI)
The panel holds about 83,000 compounds, 20% with a hit somewhere; the sample as a whole holds those more often.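 The endpoint reported here, percent growth, reads 100 for growth as untreated, 0 for no net growth and -100 for all cells dead.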 The source made the active and inactive calls. Rule for the calls: active = growth percent below 10; inactive = the rest.

Test system: NCI-H23 lung
Assay: NCI-60 one-dose screen, 48 h (100 = growth as untreated, 0 = no growth, -100 = all killed)
Conditions: 10 µM unless noted

For `O=[N+]([O-])c1cccc2cc(S(=O)(=O)O)ccc12`, which growth is on record?
The growth was 105% (inactive).

How did the growth turn out when `COc1ccc(SC2c3ccc(O)cc3Oc3nc(N)c(C#N)c(N)c32)cc1` (centres undefined) was run?
The growth was 93.3% (inactive).

Which growth does the source give for `Nc1nccc2c1ccn2-c1cccc(NC(=O)c2ccc(N3CCOCC3)c(C(F)(F)F)c2)c1` here?
Its growth is 16.4% (inactive).

With `COc1ccc(OC)c(NCC(=O)n2nc(/C=C\c3ccc(O)c(OC)c3)cc2/C=C\c2ccc(O)c(OC)c2)c1` as the compound, how does the growth read?
Its growth is 19.1% (inactive).

How did the growth turn out when `O=C(Nc1ccc(-n2cc(-c3ccncc3)c(-c3ccc(O)c(Cl)c3)n2)cc1)c1cc(C(F)(F)F)cc(C(F)(F)F)c1` was run?
Its growth is 82% (inactive).

`CC(C)(C)OC(=O)N1CCN(CCn2cc(C(F)(F)F)c3c(Cl)ncnc32)CC1` was tested. Which growth did it give?
Its growth is 44.8% (inactive).

`COc1cc([C@@H]2c3cc4c(cc3C(OC3O[C@@H]5COC(C)O[C@H]5[C@H](O)[C@H]3O)C3COC(=O)[C@@H]32)OCO4)cc(OC)c1O` (some centres undefined) was tested. Which growth did it give?
Its growth is 14.3% (inactive).

For `CNCCCOc1c(Br)cc(CCNC(=O)/C(Cc2cc(Br)c(OC)c(Br)c2)=N/O)cc1Br`, which growth is on record?
Its growth is -20.9% (active).

With `CCCCCCCCN(CCCCCCCC)CC(O)c1cc(-c2ccccc2)nc2ccc(OC)cc12` (centres undefined) as the compound, how does the growth read?
Its growth is 67.1% (inactive).

How did the growth turn out when `CC(C)(C)NC(C1=CC(C)(C)c2ccccc2C1=O)c1ccccc1` (centres undefined) was run?
The growth was 9.47% (active).

With `CCOC(=O)C1CSC(C)(C(=O)OCC)N1` (centres undefined) as the compound, how does the growth read?
Its growth is 99.5% (inactive).

For `COc1ccc(-c2coc3c(CO)c(O)ccc3c2=O)cc1`, which growth is on record?
Its growth is 79.5% (inactive).

For `O=C(Cn1c2ccccc2c2ccncc21)N/N=C/c1c[nH]c2ccccc12`, which growth is on record?
The growth was 48.3% (inactive).

For `CCCCC(=O)Nc1nc2ccc(SCCC)cc2s1`, which growth is on record?
The growth was 68.5% (inactive).

How did the growth turn out when `O=C(COc1ccc(Cl)cc1Cl)N1N=C(c2ccc(Cl)cc2Cl)CC1(O)c1cc(F)c(Cl)cc1Cl` (centres undefined) was run?
The growth was 98.7% (inactive).

Which growth does the source give for `Nc1nccc2c1ccn2-c1ccc(NC(=O)Nc2cccc(C(F)(F)F)c2)cc1` here?
The growth was 90% (inactive).

`COc1ccc(CNc2nc3ccccc3c3c(=O)c4ccccc4sc23)cc1OC` was tested. Which growth did it give?
The growth was 80.9% (inactive).

`O=C1CCC(=O)N1C1CCCCC1` was tested. Which growth did it give?
The growth was 93% (inactive).

`Nc1ccc(S(=O)(=O)Nc2ccnn2-c2ccccc2)cc1` was tested. Which growth did it give?
Its growth is 107% (inactive).

With `COc1ccc(C2=NN(C(=O)COc3ccc(Cl)cc3)C(O)(c3cc(F)c(Cl)cc3Cl)C2)cc1OC` (centres undefined) as the compound, how does the growth read?
The growth was 49.7% (inactive).

For `NCC(=O)NS(=O)(=O)OC[C@H]1O[C@@H](n2cnc3c(N)ncnc32)[C@H](O)[C@@H]1O`, which growth is on record?
The growth was 5.7% (active).

For `CCCC(=O)Oc1ccc(/C(=C(\C)c2ccc(Cl)cc2)c2ccc(OCCN(CC)CC)cc2)cc1`, which growth is on record?
The growth was -33.4% (active).

Which growth does the source give for `O=C(NCCNc1nccc(-c2c(-c3cccc(O)c3)nc3sccn23)n1)c1ccc(N2CCOCC2)c(C(F)(F)F)c1` here?
The growth was 85.4% (inactive).

How did the growth turn out when `C#C[C@@]1(O)[C@@H](CO)O[C@@H](n2cc(Br)c3c(Cl)ccnc32)[C@@H]1O` was run?
Its growth is 31.9% (inactive).

For `CN(C)c1ccc(/C=N/N=C(N)N)cc1`, which growth is on record?
The growth was 81.2% (inactive).

Which growth does the source give for `C=C1c2c(Cl)ccc(O)c2C(O)=C2C(=O)[C@]3(O)C(O)=C(C(N)=O)C(=O)[C@@H](N(C)C)[C@@H]3[C@@H](O)[C@H]12` here?
Its growth is 8.01% (active).

How did the growth turn out when `O=C(Nc1ccccc1Cl)c1c[nH]c(=O)c(-c2ccc(N3CCCOC4(CC4)C3)cc2)c1` was run?
Its growth is 46.9% (inactive).

Which growth does the source give for `Cc1ccc2oc(=O)cc(C3C(C#N)=C(N)Oc4c3ccc3ccccc43)c2c1` (centres undefined) here?
The growth was 89.8% (inactive).

Which growth does the source give for `COc1ccc2c(-c3ccc(F)cc3)c(C#N)c(=NC(C)=O)oc2c1` here?
The growth was 53.8% (inactive).

How did the growth turn out when `O=C(Nc1ccc(-n2ccc3c(NC(=O)c4ccccc4)ncnc32)cc1)c1cccc(C(F)(F)F)c1` was run?
Its growth is 80.6% (inactive).

For `C=C1C(=O)O[C@H]2[C@H]1CC/C(COC(=O)n1ccnc1C)=C\CC[C@@]1(C)O[C@@H]21`, which growth is on record?
The growth was 98.7% (inactive).

How did the growth turn out when `CCn1cc(C(=O)O)c(=O)c2cc(F)c(N3CCN(CC(=O)Nc4ccc(C(C)=O)cc4)CC3)cc21` was run?
Its growth is 93% (inactive).

With `COc1ccc(Cl)cc1NC(=O)c1cc2c([nH]1)-c1nc(NC(=O)C(C)(C)C)sc1CC2` as the compound, how does the growth read?
The growth was 57.8% (inactive).

With `COc1ccccc1P(c1ccccc1OC)c1ccccc1OC` as the compound, how does the growth read?
Its growth is 250% (inactive).

With `Nc1nc(=S)ss1` as the compound, how does the growth read?
Its growth is 98.7% (inactive).

How did the growth turn out when `CCCOC(=O)c1ccc([N+](=O)[O-])o1` was run?
The growth was 108% (inactive).

With `O=C(CSc1nnc(-c2ccc(Cl)cc2)o1)Nc1ccc(C(=O)/C=C/c2ccccc2)cc1` as the compound, how does the growth read?
The growth was 93.3% (inactive).

With `Cc1ccc(NC(=O)CN2CCOCC2)cc1Cl` as the compound, how does the growth read?
The growth was 101% (inactive).

How did the growth turn out when `CCCCCC/C=N/Nc1ccc([N+](=O)[O-])cn1` was run?
Its growth is 98.3% (inactive).
